Potency and affinity values are given separately.

As a reminder, the Inhibition is how much of the control response was suppressed. Read a low Inhibition as a response near the control.

For this test, the system named is Klebsiella pneumoniae. As to conditions: Concentration 32 ug.mL-1; ASSAY_TEST Inhibition of Bacterial Growth; detection method Absorption (OD600); MEDIA CAMHB; plate type 384well; NBS; CORNING #3640; time 18 hr.
For the compound `Cn1c([N+](=O)[O-])cnc1C(=O)NCc1ccccn1.O=C(O)C(F)(F)F`, the Inhibition is 22.41%. The same measure for `Cn1c([N+](=O)[O-])cnc1C(=O)NCc1cccc(OC(F)(F)F)c1`: 27.4%. For `Cn1c([N+](=O)[O-])cnc1C(=O)NC1CC1` the value was 0.14%; for `Cn1c([N+](=O)[O-])cnc1C(=O)NCc1ccc(F)cc1`, 15.94%; for `CN(C)C(=O)c1ncc([N+](=O)[O-])n1C`, 22.37%. The same measure for `Cn1c([N+](=O)[O-])cnc1C(=O)NCc1ccc(OC(F)(F)F)cc1`: 21.15%. As to `Cc1ccc(CCNC(=O)c2ncc([N+](=O)[O-])n2C)cc1`, the Inhibition came to 27.87%. Compound `Cn1c([N+](=O)[O-])cnc1C(=O)N1CCOCC1` gave an Inhibition of 22.51%.

Turning to `Cn1c([N+](=O)[O-])cnc1C(=O)N1CCCC1`, the Inhibition amounted to 30.2%. The same measure for `CC(NC(=O)c1ncc([N+](=O)[O-])n1C)c1ccc(F)cc1` (stereo not given): 14.44%.

These data come from ChEMBL document CHEMBL4513134, “CO-ADD screening of University of Queensland (Australia) compounds” (2021).
